Source: PubChem BioAssay (NCATS)
Inconclusive results are not listed. A number with no mark means an inactive call. The source made the active and inactive calls. Calls come from the whole dose curve; as a rule, active = well fitted cell-killing curve with a large enough effect; inconclusive = small, poorly fitted or top-dose-only effect, or effect the other way; inactive = no such curve, though single readings can be large or run the other way.

experiment: qHTS of pediatric cancer cell lines to identify multiple opportunities for drug repurposing: Confirmatory screen for Saos-2 cells (AID 1347127); conditions: Saos-2 osteosarcoma cell viability; series mostly up to 45.9 µM; activity change, negative = cytotoxic: at the top concentration; note: nearly all actives have a fitted effect of over 60% in size
Text: Drug repurposing or repositioning has been offered as a strategy for drug development in oncology programs. This approach has special potential for childhood cancers and other rare or orphan diseases, where the expected return on new drug development has been a disincentive to pharmaceuticals.
In this project we exploit the poly-pharmacology of drugs to discover new indications via phenotypic screening of a panel of 19 well-characterized cell lines derived from solid tumors seen in children and adolescents. The goal is to identify approved drugs with previously unrecognized anticancer properties that has the potential to reveal new mechanisms and biological processes involved in carcinogenesis or drug resistance. We employed a titration-based paradigm (quantitative high-throughput screening or qHTS), where all compounds were tested at multiple concentrations for their effect on cell viability. Concentration-response curves (CRCs) were derived directly from the primary screen, and both potency and efficacy values were used to identify compounds with robust bioactivity profiles. We screened the NIH Chemical Genomics Center (NCGC) Pharmaceutical Collection (NPC) and Mechanism Interrogation Plate (MIPE) small molecule collections of approved and investigational compounds against these cell lines; and measured metabolically active cells after 48 hours of compound treatment as a proxy for cell viability.
Assay Submitter: Nathalia J. Martinez, National Center for Advancing Translational Sciences, National Institutes of Health, Rockville, MD, USA; email: natalia.martinez@nih.gov
[1] Shen, M et al. Quantitative high-throughput phenotypic screening of pediatric cancer cell lines identifies multiple opportunities for drug repurposing. Oncotarget 2017 Dec 19;9(4):4758-4772. PMID 29435139.
The cells were obtained from University of North Carolina (UNC), Pediatric Preclinical Testing Program (PPT), and Coriell Institute (CI).
qHTS cell viability assay:
Cells were assayed in growth media at a density of 500-1,000 cells/well. Five microliters of cells were dispensed into 1,536-well, white, solid-bottom, TC-treated plates (Greiner Bio One) using a multidrop dispenser and incubated at 37 degrees C, 5% CO2, under a humidified atmosphere for 5 hours. Twenty-three nanoliters of compounds and controls (neutral control DMSO or positive control bortezomib at final concentration of 2.3 µM) were subsequently transferred by Kalypsys pintool. For primary screens, the MIPE collection was tested at 11-point dilutions (final concentrations range from 0.78 nM to 46 µM) and the NPC collection at 8-point dilutions (final concentrations range from 0.59 nM to 46 µM). Compounds tested in follow-up screens were assayed at 11-point dilutions. Cells were incubated for 48 hours, followed by addition of 3 µL of CellTiter-Glo (Promega). After a 15 min incubation at room temperature, samples were analyzed for luminescence intensity using a ViewLux High-throughput CCD imager equipped with clear filters.
Potency is the fitted concentration of half-maximal effect.

| Compound | activity change, negative = cytotoxic | Potency |
| --- | --- | --- |
| CCCCCCCCCCCCOCCOCCOCCOCCOCCOCCOCCOCCOCCO | 0.571% | – |
| CCN1/C(=C/C=C/c2sc3ccccc3[n+]2CC)Sc2ccccc21 | – | 4140 nM (active) |
| O=C(CCCN1CC=C(n2c(=O)[nH]c3ccccc32)CC1)c1ccc(F)cc1 | -4.57% | – |
| C[C@@]12C(=O)OC(=O)[C@]1(C)C1CCC2O1 | – | 2930 nM (active) |
| CCN(CC)CCOc1ccc2c(c1)C(=O)c1cc(OCCN(CC)CC)ccc1-2 | -19.2% | – |
| CCN[C@@H]1C[C@H](N)[C@@H](OC2OC(CN)=CCC2N)[C@H](O)[C@H]1O[C@H]1OC[C@](C)(O)[C@H](NC)[C@H]1O (stereo not given in full) | 11.1% [at 0.556 µM] | – |
| CCCCCCCCCCC[C@@H](C[C@@H]1OC(=O)[C@H]1CCCCCC)OC(=O)[C@H](CC(C)C)NC=O | -6.53% | – |
| Nc1nc(Cl)nc2c1ncn2[C@@H]1O[C@H](CO)[C@@H](O)[C@@H]1F | – | 465 nM (active) |
| COc1ccc(C(=O)c2ccccc2)c(O)c1 | 5.07% | – |
| C[C@H]1O[C@@H](O[C@H]2CC[C@@]3(C)[C@H](CC[C@@H]4[C@@H]3C[C@@H](O)[C@]3(C)[C@@H](C5=CC(=O)OC5)CC[C@]43O)C2)C[C@H](O)[C@@H]1O[C@H]1C[C@H](O)[C@H](O[C@H]2C[C@H](O)[C@H](O[C@@H]3O[C@H](CO)[C@@H](O)[C@H](O)[C@H]3O)[C@@H](C)O2)[C@@H](C)O1 | – | 928 nM (active) |
